Counter-ions that a name gives are not always drawn.

This assay relates to primary human hepatic stellate cells (donor 1). Put plainly: PSMB2 reference mRNA level vs DMSO (fold); higher = more PSMB2 expression. The conditions noted are these: 48 h. How it is done: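 Secondary qRT-PCR screen in primary human HSCs (donor 1), 384-well plates, with compounds dispensed in quadruplicate and incubated for 48 h. Cells-to-CT lysates were used for multiplexed TaqMan qPCR of ACTA2 or COL1A1 with PSMB2 as reference. Fold changes versus DMSO come from a linear model (Ct_gene ~ Ct_PSMB2 + plate + chemical). A hit is defined as COL1A1 and ACTA2 FC <0.5 (FDR <0.05) with PSMB2 between 0.2 and 2.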
In the case of `C[C@H](N)Cn1ccc2cc(F)c(Cl)cc21` [Ro 60-0175 fumarate] (33.3333 µM), the “PSMB2 reference mRNA level” value came out at 0.297. As for `CO[C@H]1CC[C@@H](O[C@H]2C[C@H]([C@]3(C)CC[C@]4(C[C@H](O)[C@@H](C)[C@@H]([C@@H](C)/C=C(\C)C(=O)[C@H](C)C[C@H](C)C(=O)O)O4)O3)O[C@]3(O[C@@H]([C@H]4O[C@@](O)(CO)[C@H](C)C[C@@H]4C)C[C@@H]3C)[C@@H]2C)O[C@@H]1C` [Nanchangmycin] (11.1 µM), the figure is 0.936; as for `CN1[C@@H]2CC[C@H]1C[C@@H](OC(c1ccc(F)cc1)c1ccc(F)cc1)C2` [3 α-Bis-(4-fluorophenyl) methoxytropane hydrochloride] (33.3333 µM), 0.247. For `CC1=C(CC/C(C)=C/CCC2=CC[C@H](C3=CC(=O)O[C@H]3O)O[C@H]2O)C(C)(C)CCC1` [Manoalide] (40 µM) the value was 1.84.

As for `COc1ccc2[nH]cc(C3=CCNCC3)c2c1` (33.3333 µM), the “PSMB2 reference mRNA level” value came out at 1.01. As for `CC1=NCCc2c1[nH]c1cc(O)ccc21` [Harmalol hydrochloride dihydrate] (24.4333 µM), the figure is 0.715; as for `O=c1[nH]c2ccccc2n1C1CCN(CCCC(c2ccc(F)cc2)c2ccc(F)cc2)CC1` [Pimozide] (33.3333 µM), 0.0111. For `O=C1C2CCN(CC2)C1(CO)CO` (90 µM) the value was 0.115; for `CCCCCCCCCCCCCC(=O)O[C@@H]1[C@@H](C)[C@@]2(O)[C@@H](C=C(CO)C[C@]3(O)C(=O)C(C)=C[C@@H]23)[C@@H]2C(C)(C)[C@]12OC(C)=O` [Phorbol 12-myristate 13-acetate] (27.0333 µM), 0.829; for `CN(C(=O)Cc1ccc(Cl)c(Cl)c1)[C@H](CN1CCCC1)c1ccccc1` [ICI-199,441 hydrochloride] (33.3333 µM), 0.128. As for `CCN(CC)CCO[C@H]1CC[C@@]2(C)C(=CC[C@@H]3[C@@H]2CC[C@]2(C)C(=O)CC[C@@H]32)C1` (33.3333 µM), the figure is 0.278; as for `CC[C@H]1CN2CCc3cc(OC)c(OC)cc3[C@@H]2C[C@@H]1C[C@H]1NCCc2cc(OC)c(OC)cc21` [Emetine] (12.0333 µM), 0.628; as for `CC1=C(O)C(=O)C=C2C1=CC=C1[C@@]2(C)CC[C@@]2(C)[C@@H]3C[C@](C)(C(=O)O)CC[C@]3(C)CC[C@]12C` [Celastrol] (3.33333 µM), 0.633.

For `CC(C(=O)OC1CC2CCC(C1)N2C)c1ccc(Br)cc1` (centres undefined) [PG-9 maleate] (33.3333 µM), the “PSMB2 reference mRNA level” value was found to be 1.01. As for `COc1ccc2c(c[n+](C)c3c4cc5c(cc4ccc23)OCO5)c1OC` (6.66667 µM), the figure is 0.187; as for `C[C@@H]1O[C@@H](O[C@H]2C[C@@H](O)[C@]3(CO)[C@H]4[C@H](O)C[C@]5(C)[C@@H](C6=CC(=O)OC6)CC[C@]5(O)[C@@H]4CC[C@]3(O)C2)[C@H](O)[C@H](O)[C@H]1O` [Ouabain] (33.3333 µM), 1.24. For `Fc1cc(F)c2c(c1)[C@H]1C=CC[C@H]1C(c1cccnc1)N2` (some centres undefined) [Golgicide A] (33.3333 µM) the value was 0.431.

`O=[N+]([O-])/C=C/c1ccc2c(c1)OCO2` (3.7 µM): the “PSMB2 reference mRNA level” value worked out at 1.

Turning to `C[C@]12CC[C@H](O)C[C@H]1CC[C@@H]1[C@@H]2CC[C@]2(C)[C@@H](C3=CC(=O)OC3)CC[C@]12O` [Digitoxigenin] (33.3333 µM), the “PSMB2 reference mRNA level” value amounted to 0.954.

For the origin of these results see the supplement of paper PMC9135407.
